From paper PMC5540273 (PLoS ONE, 2017)
Where two headings read alike, the source gives them in different places.

How the values were obtained:
PIP5K1A = details: concentration: 1 μM, replicates: in singlicate; n = 1
PIP5K1C = details: concentration: 1 μM, replicates: in singlicate; n = 1
PIP5K2B = details: concentration: 1 μM, replicates: in singlicate; n = 1
PIP5K2C = tested on: T1, PIP5K2C; details: concentration: 1 μM, replicates: in singlicate; n = 1
T1 construct: gene PIP4K2C

PKAC-alpha = tested on: T2, PKAC-alpha; details: n = 1
T2 construct: gene PRKACA

PKAC-beta = tested on: T3, PKAC-beta; details: n = 1
T3 construct: gene PRKACB

PKMYT1 = details: concentration: 1 μM, replicates: in singlicate; n = 1
PKN1 = details: n = 1
PKN2 = details: concentration: 1 μM, replicates: in singlicate; n = 1
PLK1 = details: concentration: 1 μM, replicates: in singlicate; n = 1
PLK2 = details: concentration: 1 μM, replicates: in singlicate; n = 1
PLK3 = details: concentration: 1 μM, replicates: in singlicate; n = 1
PLK4 = details: concentration: 1 μM, replicates: in singlicate; n = 1
PRKCD = details: n = 1
PRKCE = details: concentration: 1 μM, replicates: in singlicate; n = 1
PRKCH = details: concentration: 1 μM, replicates: in singlicate; n = 1
PRKCI = details: n = 1
PRKCQ = details: concentration: 1 μM, replicates: in singlicate; n = 1
PRKD1 = details: concentration: 1 μM, replicates: in singlicate; n = 1
PRKD2 = details: concentration: 1 μM, replicates: in singlicate; n = 1
[1] = concentration: 1 μM, replicates: in singlicate
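Further: KINOMEscan kinase panel screen.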

What does the source list for `COc1cc(Nc2nccc(N3CCC(NC(=O)c4cc5ccccc5s4)C3)n2)cc(OC)c1OC` (centres unmarked) [GSK1379760]?
%Inh (PIP5K1A): 26%; %Inh (PIP5K1C): 52%; %Inh (PIP5K2B): 15%; %Inh (PIP5K2C): 92.6%; %Inh (PKAC-alpha; [1]): 18%; %Inh (PKAC-beta; [1]): 0%; %Inh (PKMYT1): 0%; %Inh (PKN1; [1]): 0%; %Inh (PKN2): 1%; %Inh (PLK1): 17%; %Inh (PLK2): 0%; %Inh (PLK3): 14%; %Inh (PLK4): 0%; %Inh (PRKCD; [1]): 7%; %Inh (PRKCE): 14%; %Inh (PRKCH): 5%; %Inh (PRKCI; [1]): 7%; %Inh (PRKCQ): 3%; %Inh (PRKD1): 0%; %Inh (PRKD2): 23%

Which results are given for `Cl.c1ccc(-c2ccc3c(Nc4ccc5[nH]ccc5c4)ccnc3c2)nc1` [GW440138]?
%Inh (PIP5K1A): 50%; %Inh (PIP5K1C): 66%; %Inh (PIP5K2B): 8%; %Inh (PIP5K2C): 65%; %Inh (PKAC-alpha; [1]): 0%; %Inh (PKAC-beta; [1]): 0%; %Inh (PKMYT1): 0%; %Inh (PKN1; [1]): 0%; %Inh (PKN2): 0%; %Inh (PLK1): 0%; %Inh (PLK2): 0%; %Inh (PLK3): 0%; %Inh (PLK4): 9%; %Inh (PRKCD; [1]): 0%; %Inh (PRKCE): 11%; %Inh (PRKCH): 12%; %Inh (PRKCI; [1]): 0%; %Inh (PRKCQ): 0%; %Inh (PRKD1): 1%; %Inh (PRKD2): 2%

How did the “%Inh” value (PIP5K1A) turn out when `COc1cccc(NC(=O)NC2CCN(c3ccnc(Nc4cc(OC)c(OC)c(OC)c4)n3)C2)c1` (centres unmarked) [GSK1379763] was run?
Its value is 0%.

What about the “%Inh” value (PIP5K1C) of the same compound?
The value was 57%.

And the “%Inh” value (PIP5K2B)?
The value was 0%.

And the “%Inh” value (PIP5K2C)?
Its value is 91.1%.

What about the “%Inh” value (PKAC-alpha; [1]) of the same compound?
Its value is 0%.

And the “%Inh” value (PKAC-beta; [1])?
Its value is 0%.

And the “%Inh” value (PKMYT1)?
The value was 64%.

What about the “%Inh” value (PKN1; [1]) of the same compound?
Its value is 0%.

And the “%Inh” value (PKN2)?
Its value is 0%.

What about the “%Inh” value (PLK1) of the same compound?
The value was 15%.

And the “%Inh” value (PLK2)?
The value was 0%.

And the “%Inh” value (PLK3)?
Its value is 12%.

And the “%Inh” value (PLK4)?
The value was 48%.

What about the “%Inh” value (PRKCD; [1]) of the same compound?
Its value is 0%.

What about the “%Inh” value (PRKCE) of the same compound?
The value was 14%.

And the “%Inh” value (PRKCH)?
Its value is 0%.

What about the “%Inh” value (PRKCI; [1]) of the same compound?
Its value is 0%.

And the “%Inh” value (PRKCQ)?
The value was 0%.

And the “%Inh” value (PRKD1)?
Its value is 0%.

What about the “%Inh” value (PRKD2) of the same compound?
The value was 0%.

What does the source list for `O=C(Nc1ccccc1F)NC1CCN(c2ccnc(Nc3ccc(F)cc3)n2)CC1` [GSK1379800]?
%Inh (PIP5K1A): 1%; %Inh (PIP5K1C): 47%; %Inh (PIP5K2B): 12%; %Inh (PIP5K2C): 23%; %Inh (PKAC-alpha; [1]): 0%; %Inh (PKAC-beta; [1]): 0%; %Inh (PKMYT1): 7%; %Inh (PKN1; [1]): 0%; %Inh (PKN2): 0%; %Inh (PLK1): 0%; %Inh (PLK2): 0%; %Inh (PLK3): 0%; %Inh (PLK4): 0%; %Inh (PRKCD; [1]): 0%; %Inh (PRKCE): 2%; %Inh (PRKCH): 0%; %Inh (PRKCI; [1]): 18%; %Inh (PRKCQ): 0%; %Inh (PRKD1): 0%; %Inh (PRKD2): 2%

How did the “%Inh” value (PIP5K1A) turn out when `CN(c1ccc(NC(=O)Nc2cc(C(F)(F)F)ccc2F)cc1)c1ccnc(Nc2ccc(S(N)(=O)=O)cc2)n1` [GW809893] was run?
Its value is 10%.

And the “%Inh” value (PIP5K1C)?
The value was 14%.

What about the “%Inh” value (PIP5K2B) of the same compound?
The value was 0%.

What about the “%Inh” value (PIP5K2C) of the same compound?
The value was 94.6%.

What about the “%Inh” value (PKAC-alpha; [1]) of the same compound?
Its value is 18%.

And the “%Inh” value (PKAC-beta; [1])?
The value was 18%.

And the “%Inh” value (PKMYT1)?
Its value is 1%.

What about the “%Inh” value (PKN1; [1]) of the same compound?
The value was 0%.

What about the “%Inh” value (PKN2) of the same compound?
The value was 8%.

And the “%Inh” value (PLK1)?
Its value is 3%.

What about the “%Inh” value (PLK2) of the same compound?
Its value is 54%.

What about the “%Inh” value (PLK3) of the same compound?
The value was 56%.

And the “%Inh” value (PLK4)?
Its value is 97.6%.

And the “%Inh” value (PRKCD; [1])?
The value was 0%.

What about the “%Inh” value (PRKCE) of the same compound?
The value was 0%.

What about the “%Inh” value (PRKCH) of the same compound?
Its value is 0%.

And the “%Inh” value (PRKCI; [1])?
Its value is 29%.

What about the “%Inh” value (PRKCQ) of the same compound?
The value was 9%.

And the “%Inh” value (PRKD1)?
The value was 0%.

What about the “%Inh” value (PRKD2) of the same compound?
The value was 10%.

Which results are given for `CCn1c(-c2nonc2N)nc2c(C#CC(C)(C)O)ncc(OCCCCN)c21.O=C(O)C(F)(F)F.O=C(O)C(F)(F)F` [GSK507274]?
%Inh (PIP5K1A): 26%; %Inh (PIP5K1C): 0%; %Inh (PIP5K2B): 6%; %Inh (PIP5K2C): 0%; %Inh (PKAC-alpha; 1 µM): 92.5%; %Inh (PKAC-beta; 1 µM): 95.6%; %Inh (PKMYT1): 0%; %Inh (PKN1; 1 µM): 5%; %Inh (PKN2): 0%; %Inh (PLK1): 5%; %Inh (PLK2): 0%; %Inh (PLK3): 0%; %Inh (PLK4): 0%; %Inh (PRKCD; 1 µM): 91%; %Inh (PRKCE): 98%; %Inh (PRKCH): 97.7%; %Inh (PRKCI; 1 µM): 78%; %Inh (PRKCQ): 86%; %Inh (PRKD1): 29%; %Inh (PRKD2): 23%

Which results are given for `Nc1ncnc2c1nc(-c1ccccc1)n2-c1ccccc1` [SKF-97293]?
%Inh (PIP5K1A): 13%; %Inh (PIP5K1C): 0%; %Inh (PIP5K2B): 19%; %Inh (PIP5K2C): 0%; %Inh (PKAC-alpha; [1]): 7%; %Inh (PKAC-beta; [1]): 17%; %Inh (PKMYT1): 18%; %Inh (PKN1; [1]): 20%; %Inh (PKN2): 4%; %Inh (PLK1): 68%; %Inh (PLK2): 38%; %Inh (PLK3): 16%; %Inh (PLK4): 26%; %Inh (PRKCD; [1]): 14%; %Inh (PRKCE): 35%; %Inh (PRKCH): 9%; %Inh (PRKCI; [1]): 13%; %Inh (PRKCQ): 0%; %Inh (PRKD1): 5%; %Inh (PRKD2): 0%

How did the “%Inh” value (PIP5K1A) turn out when `COc1cc(Nc2nccc(-c3c(-c4cccc(NC(=O)c5c(F)cccc5F)c4)nn4ccccc34)n2)cc(OC)c1OC` [GSK323521] was run?
Its value is 0%.

And the “%Inh” value (PIP5K1C)?
Its value is 45%.

And the “%Inh” value (PIP5K2B)?
Its value is 23%.

What about the “%Inh” value (PIP5K2C) of the same compound?
Its value is 27%.

And the “%Inh” value (PKAC-alpha; [1])?
The value was 0%.

And the “%Inh” value (PKAC-beta; [1])?
Its value is 6%.

What about the “%Inh” value (PKMYT1) of the same compound?
The value was 4%.

What about the “%Inh” value (PKN1; [1]) of the same compound?
The value was 12%.

And the “%Inh” value (PKN2)?
The value was 6%.

And the “%Inh” value (PLK1)?
Its value is 2%.

What about the “%Inh” value (PLK2) of the same compound?
The value was 0%.

And the “%Inh” value (PLK3)?
The value was 0%.

And the “%Inh” value (PLK4)?
Its value is 6%.

What about the “%Inh” value (PRKCD; [1]) of the same compound?
The value was 31%.

And the “%Inh” value (PRKCE)?
Its value is 17%.

What about the “%Inh” value (PRKCH) of the same compound?
Its value is 22%.

And the “%Inh” value (PRKCI; [1])?
Its value is 27%.

And the “%Inh” value (PRKCQ)?
Its value is 15%.

And the “%Inh” value (PRKD1)?
Its value is 8%.

And the “%Inh” value (PRKD2)?
Its value is 7%.

Which results are given for `O=C(Nc1cccc(Oc2ccc3nc(NC(=O)C4CC4)cn3n2)c1)c1ccccc1C(F)(F)F`?
%Inh (PIP5K1A): 39%; %Inh (PIP5K1C): 33%; %Inh (PIP5K2B): 0%; %Inh (PIP5K2C): 34%; %Inh (PKAC-alpha; [1]): 0%; %Inh (PKAC-beta; [1]): 34%; %Inh (PKMYT1): 0%; %Inh (PKN1; [1]): 0%; %Inh (PKN2): 0%; %Inh (PLK1): 0%; %Inh (PLK2): 0%; %Inh (PLK3): 4%; %Inh (PLK4): 0%; %Inh (PRKCD; [1]): 3%; %Inh (PRKCE): 6%; %Inh (PRKCH): 0%; %Inh (PRKCI; [1]): 28%; %Inh (PRKCQ): 0%; %Inh (PRKD1): 0%; %Inh (PRKD2): 0%

With `Cl.NC(=O)c1cccc(Nc2nccc(Nc3ccc(Oc4c(Cl)cccc4Cl)c(Cl)c3)n2)c1` [GW659009] as the compound, how does the “%Inh” value (PIP5K1A) read?
The value was 0%.

What about the “%Inh” value (PIP5K1C) of the same compound?
The value was 19%.

What about the “%Inh” value (PIP5K2B) of the same compound?
Its value is 97.4%.

And the “%Inh” value (PIP5K2C)?
The value was 64%.

And the “%Inh” value (PKAC-alpha; [1])?
The value was 0%.

And the “%Inh” value (PKAC-beta; [1])?
Its value is 0%.

And the “%Inh” value (PKMYT1)?
Its value is 0%.

What about the “%Inh” value (PKN1; [1]) of the same compound?
Its value is 59%.

What about the “%Inh” value (PKN2) of the same compound?
The value was 0%.

And the “%Inh” value (PLK1)?
The value was 0%.

What about the “%Inh” value (PLK2) of the same compound?
Its value is 0%.

And the “%Inh” value (PLK3)?
Its value is 30%.

And the “%Inh” value (PLK4)?
Its value is 0%.

What about the “%Inh” value (PRKCD; [1]) of the same compound?
Its value is 0%.

And the “%Inh” value (PRKCE)?
The value was 0%.

What about the “%Inh” value (PRKCH) of the same compound?
Its value is 0%.

What about the “%Inh” value (PRKCI; [1]) of the same compound?
Its value is 0%.

And the “%Inh” value (PRKCQ)?
Its value is 0%.

And the “%Inh” value (PRKD1)?
The value was 0%.

And the “%Inh” value (PRKD2)?
Its value is 0%.
